From the supplement of paper PMC7411054

Experiments:
Conditions in all cases: treatment time: 24 h
A549-ACTB-RAB5A [1] = assay: lowest phenotypically active concentration; higher = less potent
In short: (§1)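 Fifteen reporter lines derived from A549, HepG2 and WPMY1 cells by gene editing, carrying BFP for segmentation plus GFP and RFP/FusionRed markers, were exposed to 0.3, 1, 3 or 9 µM for 24 h in four wells each and imaged live. Live-cell features from each well were normalised to solvent control wells. A well set counted as deviating when ≥3 of 4 wells lay beyond the 95th percentile of control Euclidean distances, and as reproducible when the median replicate Pearson correlation exceeded the 95th percentile of non-replicates. Phenotypic activity was assigned only when both criteria were met.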

A549-GM130-SQSTM1 [2] = assay: as above
In short: as §1

A549-ACTB-RAB5A [3] = assay: phenotypically active (imaging signature differs from DMSO and reproducible) at any of 0.3-9 uM (binary (1 = active, 0 = inactive)); higher = active
In short: as §1

A549-CANX-COX4 = assay: as above
In short: as §1

A549-GM130-SQSTM1 [4] = assay: as above
In short: as §1

A549-TP53BP1-CLTA = assay: as above
In short: as §1

A549-TUBA1B-RELA [5] = assay: as above
In short: as §1

HepG2-ACTB-RAB5A [6] = assay: as above
In short: as §1

HepG2-CANX-COX4 = assay: as above
In short: as §1

HepG2-GM130-SQSTM1 = assay: as above
In short: as §1

HepG2-TP53BP1-CLTA = assay: as above
In short: as §1

HepG2-TUBA1B-RELA = assay: as above
In short: as §1

WPMY1-ACTB-RAB5A = assay: as above
In short: as §1

WPMY1-CANX-COX4 [7] = assay: as above
In short: as §1

WPMY1-GM130-SQSTM1 = assay: as above
In short: as §1

WPMY1-TP53BP1-CLTA = assay: as above
In short: as §1

WPMY1-TUBA1B-RELA = assay: as above
In short: as §1

HepG2-ACTB-RAB5A [8] = assay: lowest phenotypically active concentration; higher = less potent
In short: as §1

WPMY1-CANX-COX4 [9] = assay: as above
In short: as §1

A549-TUBA1B-RELA [10] = assay: as above
In short: as §1

CC(C)(C)c1ccc2cc(C#N)c(C#N)cc2c1
inactive: phenotypically active (A549-CANX-COX4) 0 | phenotypically active (A549-TP53BP1-CLTA) 0 | phenotypically active (A549-TUBA1B-RELA [5]) 0 | phenotypically active (HepG2-ACTB-RAB5A [6]) 0 | phenotypically active (HepG2-CANX-COX4) 0 | phenotypically active (HepG2-GM130-SQSTM1) 0 | phenotypically active (HepG2-TP53BP1-CLTA) 0 | phenotypically active (HepG2-TUBA1B-RELA) 0 | phenotypically active (WPMY1-ACTB-RAB5A) 0 | phenotypically active (WPMY1-CANX-COX4 [7]) 0 | phenotypically active (WPMY1-GM130-SQSTM1) 0 | phenotypically active (WPMY1-TP53BP1-CLTA) 0 | phenotypically active (WPMY1-TUBA1B-RELA) 0
3 µM: lowest phenotypically active concentration (A549-ACTB-RAB5A [1]) | lowest phenotypically active concentration (A549-GM130-SQSTM1 [2])
active: phenotypically active (A549-ACTB-RAB5A [3]) 1 | phenotypically active (A549-GM130-SQSTM1 [4]) 1

Clc1ccccc1C(c1ccccc1)(c1ccccc1)n1ccnc1 [Clotrimazole]
inactive: phenotypically active (A549-CANX-COX4) 0 | phenotypically active (A549-TUBA1B-RELA [5]) 0 | phenotypically active (HepG2-GM130-SQSTM1) 0 | phenotypically active (HepG2-TP53BP1-CLTA) 0 | phenotypically active (HepG2-TUBA1B-RELA) 0 | phenotypically active (WPMY1-ACTB-RAB5A) 0 | phenotypically active (WPMY1-TP53BP1-CLTA) 0 | phenotypically active (WPMY1-TUBA1B-RELA) 0
active: phenotypically active (A549-ACTB-RAB5A [3]) 1 | phenotypically active (A549-GM130-SQSTM1 [4]) 1 | phenotypically active (A549-TP53BP1-CLTA) 1 | phenotypically active (HepG2-ACTB-RAB5A [6]) 1 | phenotypically active (HepG2-CANX-COX4) 1 | phenotypically active (WPMY1-CANX-COX4 [7]) 1 | phenotypically active (WPMY1-GM130-SQSTM1) 1
9 µM: lowest phenotypically active concentration (A549-ACTB-RAB5A [1]) | lowest phenotypically active concentration (A549-GM130-SQSTM1 [2]) | lowest phenotypically active concentration (HepG2-ACTB-RAB5A [8]) | lowest phenotypically active concentration (WPMY1-CANX-COX4 [9])

CCCS(=O)(=O)Nc1ccc(F)c(C(=O)c2c[nH]c3ncc(Cl)cc23)c1F
3 µM: lowest phenotypically active concentration (A549-ACTB-RAB5A [1]) | lowest phenotypically active concentration (HepG2-ACTB-RAB5A [8])
9 µM: lowest phenotypically active concentration (A549-GM130-SQSTM1 [2]) | lowest phenotypically active concentration (A549-TUBA1B-RELA [10])
active: phenotypically active (A549-ACTB-RAB5A [3]) 1 | phenotypically active (A549-GM130-SQSTM1 [4]) 1 | phenotypically active (A549-TP53BP1-CLTA) 1 | phenotypically active (A549-TUBA1B-RELA [5]) 1 | phenotypically active (HepG2-ACTB-RAB5A [6]) 1 | phenotypically active (HepG2-CANX-COX4) 1 | phenotypically active (HepG2-GM130-SQSTM1) 1 | phenotypically active (HepG2-TP53BP1-CLTA) 1 | phenotypically active (HepG2-TUBA1B-RELA) 1 | phenotypically active (WPMY1-GM130-SQSTM1) 1
inactive: phenotypically active (A549-CANX-COX4) 0 | phenotypically active (WPMY1-ACTB-RAB5A) 0 | phenotypically active (WPMY1-CANX-COX4 [7]) 0 | phenotypically active (WPMY1-TP53BP1-CLTA) 0 | phenotypically active (WPMY1-TUBA1B-RELA) 0

COc1cc2ncnc(Nc3ccc(Cl)cc3F)c2cc1OC
9 µM: lowest phenotypically active concentration (A549-ACTB-RAB5A [1])
active: phenotypically active (A549-ACTB-RAB5A [3]) 1 | phenotypically active (A549-GM130-SQSTM1 [4]) 1 | phenotypically active (A549-TP53BP1-CLTA) 1 | phenotypically active (A549-TUBA1B-RELA [5]) 1
inactive: phenotypically active (A549-CANX-COX4) 0 | phenotypically active (HepG2-ACTB-RAB5A [6]) 0 | phenotypically active (HepG2-CANX-COX4) 0 | phenotypically active (HepG2-GM130-SQSTM1) 0 | phenotypically active (HepG2-TP53BP1-CLTA) 0 | phenotypically active (HepG2-TUBA1B-RELA) 0 | phenotypically active (WPMY1-ACTB-RAB5A) 0 | phenotypically active (WPMY1-CANX-COX4 [7]) 0 | phenotypically active (WPMY1-GM130-SQSTM1) 0 | phenotypically active (WPMY1-TP53BP1-CLTA) 0 | phenotypically active (WPMY1-TUBA1B-RELA) 0
3 µM: lowest phenotypically active concentration (A549-GM130-SQSTM1 [2]) | lowest phenotypically active concentration (A549-TUBA1B-RELA [10])

COc1c(C=O)c(O)cc2c1C(=O)c1ccccc1C2=O [Damnacanthal]
active: phenotypically active (A549-ACTB-RAB5A [3]) 1 | phenotypically active (A549-GM130-SQSTM1 [4]) 1 | phenotypically active (A549-TP53BP1-CLTA) 1 | phenotypically active (HepG2-ACTB-RAB5A [6]) 1 | phenotypically active (HepG2-GM130-SQSTM1) 1 | phenotypically active (HepG2-TP53BP1-CLTA) 1 | phenotypically active (WPMY1-ACTB-RAB5A) 1 | phenotypically active (WPMY1-CANX-COX4 [7]) 1 | phenotypically active (WPMY1-GM130-SQSTM1) 1 | phenotypically active (WPMY1-TP53BP1-CLTA) 1 | phenotypically active (WPMY1-TUBA1B-RELA) 1
3 µM: lowest phenotypically active concentration (A549-GM130-SQSTM1 [2])
9 µM: lowest phenotypically active concentration (A549-ACTB-RAB5A [1]) | lowest phenotypically active concentration (HepG2-ACTB-RAB5A [8]) | lowest phenotypically active concentration (WPMY1-CANX-COX4 [9])
inactive: phenotypically active (A549-CANX-COX4) 0 | phenotypically active (A549-TUBA1B-RELA [5]) 0 | phenotypically active (HepG2-CANX-COX4) 0 | phenotypically active (HepG2-TUBA1B-RELA) 0

COc1ccccc1OCCNCC(O)COc1cccc2[nH]c3ccccc3c12 (configuration not stated) [Carvedilol]
active: phenotypically active (A549-ACTB-RAB5A [3]) 1 | phenotypically active (A549-GM130-SQSTM1 [4]) 1 | phenotypically active (A549-TP53BP1-CLTA) 1 | phenotypically active (A549-TUBA1B-RELA [5]) 1 | phenotypically active (HepG2-ACTB-RAB5A [6]) 1 | phenotypically active (HepG2-CANX-COX4) 1 | phenotypically active (HepG2-GM130-SQSTM1) 1 | phenotypically active (HepG2-TP53BP1-CLTA) 1 | phenotypically active (HepG2-TUBA1B-RELA) 1 | phenotypically active (WPMY1-ACTB-RAB5A) 1 | phenotypically active (WPMY1-CANX-COX4 [7]) 1 | phenotypically active (WPMY1-GM130-SQSTM1) 1 | phenotypically active (WPMY1-TP53BP1-CLTA) 1 | phenotypically active (WPMY1-TUBA1B-RELA) 1
9 µM: lowest phenotypically active concentration (A549-ACTB-RAB5A [1]) | lowest phenotypically active concentration (A549-GM130-SQSTM1 [2]) | lowest phenotypically active concentration (A549-TUBA1B-RELA [10]) | lowest phenotypically active concentration (HepG2-ACTB-RAB5A [8]) | lowest phenotypically active concentration (WPMY1-CANX-COX4 [9])
inactive: phenotypically active (A549-CANX-COX4) 0
